Results taken from PubChem BioAssay (NCATS).
Records with an inconclusive call do not appear. Where a call stands in place of a potency, no number is given. Active and inactive are the calls of the source. Unless noted, calls follow the shape of the dose curve; as a rule, active = well fitted curve in the direction sought with a large enough effect; inconclusive = small, poorly fitted or top-dose-only effect, or another doubt; inactive = no such curve, though single readings can be large; an effect the other way counts as inactive or inconclusive.

Key:
[1] = qHTS for Inhibitors of the Functional Ribonucleoprotein Complex (vRNP) of Lassa (LASV) Arenavirus: Viability assay - alamar blue signal for LASV Primary Screen (AID 1347083; calls by dose curve; tested in HEK293 reporter line; also: nearly all actives have a fitted effect of over 80% in size)
[2] = qHTS for Inhibitors of the Functional Ribonucleoprotein Complex (vRNP) of Lymphocytic Choriomeningitis Arenaviruses (LCMV): Viability assay - alamar blue signal for LCMV Primary Screen (AID 1347085; calls by dose curve; tested in HEK293 reporter line; also: nearly all actives have a fitted effect of over 80% in size)
[3] = target: Nucleoprotein (Lymphocytic choriomeningitis virus (strain Armstrong)) (UniProt P09992); experiment: qHTS for Inhibitors of the Functional Ribonucleoprotein Complex (vRNP) of Lymphocytic Choriomeningitis Arenaviruses (LCMV): LCMV Primary Screen - GLuc reporter signal (AID 1347086; calls by dose curve; also: nearly all actives have a fitted effect of over 70% in size)
Chain of Nucleoprotein (Lymphocytic choriomeningitis virus (strain Armstrong)) (P09992 whole entry, looked up): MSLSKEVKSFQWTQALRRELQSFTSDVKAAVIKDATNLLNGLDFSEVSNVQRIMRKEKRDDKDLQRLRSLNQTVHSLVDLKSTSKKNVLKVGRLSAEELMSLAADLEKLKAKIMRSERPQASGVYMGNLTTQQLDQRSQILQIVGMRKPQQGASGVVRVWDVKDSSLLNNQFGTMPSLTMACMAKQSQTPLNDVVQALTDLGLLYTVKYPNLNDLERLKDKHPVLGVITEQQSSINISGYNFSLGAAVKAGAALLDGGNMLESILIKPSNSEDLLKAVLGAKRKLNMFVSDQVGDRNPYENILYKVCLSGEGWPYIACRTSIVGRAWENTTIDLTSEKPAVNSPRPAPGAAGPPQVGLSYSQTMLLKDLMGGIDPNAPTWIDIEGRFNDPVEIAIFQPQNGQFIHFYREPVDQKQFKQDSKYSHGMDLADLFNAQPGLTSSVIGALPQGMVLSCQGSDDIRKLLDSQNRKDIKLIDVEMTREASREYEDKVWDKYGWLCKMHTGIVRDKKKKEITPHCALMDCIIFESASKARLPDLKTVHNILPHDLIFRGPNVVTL

[4] = qHTS of pediatric cancer cell lines to identify multiple opportunities for drug repurposing: Primary screen for TC32 cells (AID 1347089); also: nearly all actives have a fitted effect of over 60% in size
Outline: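 Measured quantity: luminescence from CellTiter-Glo, reflecting metabolically active TC32 cells following 48 h of compound. Curves came straight from multi-point titrations, with 8 or 11 points in primary and 11 in confirmatory screening.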

[5] = qHTS of pediatric cancer cell lines to identify multiple opportunities for drug repurposing: Primary screen for DAOY cells (AID 1347090); also: nearly all actives have a fitted effect of over 55% in size
Outline: (§1)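 Cell viability, CellTiter-Glo luminescence; 500-1,000 cells/well, 8- or 11-point titration, 48 h compound exposure at 37 degrees C, 5% CO2. Controls: DMSO neutral, bortezomib 2.3 µM final as positive.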

[6] = qHTS of pediatric cancer cell lines to identify multiple opportunities for drug repurposing: Primary screen for SJ-GBM2 cells (AID 1347091)
Outline: as §1

[7] = qHTS of pediatric cancer cell lines to identify multiple opportunities for drug repurposing: Primary screen for A673 cells (AID 1347092); also: nearly all actives have a fitted effect of over 45% in size
Outline: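 Cells are plated, rested 5 h, dosed by pintool, incubated 48 h, then lysed with CellTiter-Glo and read by luminescence. DMSO is the neutral control; bortezomib at 2.3 uM final is the positive control.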

[8] = qHTS of pediatric cancer cell lines to identify multiple opportunities for drug repurposing: Primary screen for SK-N-MC cells (AID 1347093)
Outline: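 Metabolically active cells were quantified by ATP-dependent luminescence (CellTiter-Glo, 15 min at room temperature) following 48 h treatment. Cells had been plated at 500-1,000 per well and settled for 5 h beforehand.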

[9] = qHTS of pediatric cancer cell lines to identify multiple opportunities for drug repurposing: Primary screen for NB-EBc1 cells (AID 1347095)
Outline: (§2)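 Plated cells (500-1,000 per well, growth media) were allowed to settle for 5 hours, treated with compound dilutions for 48 hours, then lysed with CellTiter-Glo for 15 min at room temperature before luminescence reading.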

[10] = qHTS of pediatric cancer cell lines to identify multiple opportunities for drug repurposing: Primary screen for BT-37 cells (AID 1347094)
Outline: as §2
Potency is read from the fitted curve at half-maximal effect.

Compound | Potency [1] | Potency [2] | Potency [3] | Potency [4] | Potency [5] | Potency [6] | Potency [7] | Potency [8] | Potency [9] | Potency [10]
CC1=NN=C(c2ccc(N)cc2)c2cc3c(cc2C1)OCO3 | inactive | inactive | inactive | inactive | inactive | inactive | inactive | inactive | inactive | –
C[C@@H]1[C@H](O)[C@@H](C)C=CC=CCCC=CC=CC=CC=C[C@H](O[C@H]2O[C@@H](C)[C@H](O)[C@@H](N)[C@@H]2O)CC2O[C@](O)(C[C@@H](O)[C@H](O)CC[C@@H](O)C[C@@H](O)C[C@@H](O)CC(=O)O[C@H]1C)C[C@H](O)[C@H]2C(=O)O | inactive | inactive | inactive | inactive | inactive | inactive | inactive | inactive | inactive | inactive
O=C(O)c1cc(Oc2ccc(C(F)(F)F)cc2Cl)ccc1[N+](=O)[O-] | inactive | inactive | inactive | inactive | inactive | inactive | inactive | inactive | inactive | inactive
CS(=O)(=O)c1ccc(C(=O)C2C(=O)CCCC2=O)c([N+](=O)[O-])c1 | inactive | inactive | inactive | inactive | inactive | inactive | inactive | 0.001 µM (active) | inactive | inactive
COC(=O)c1cncn1C(C)c1ccccc1 (configuration not stated) | inactive | inactive | inactive | inactive | inactive | inactive | inactive | – | inactive | inactive
C1CCC(NC2CCCCC2)CC1 | inactive | inactive | inactive | inactive | inactive | inactive | inactive | inactive | inactive | inactive
CCOCCOC(C)=O | inactive | inactive | inactive | inactive | inactive | inactive | inactive | inactive | inactive | inactive
CC(C)(O)C=CC(=O)[C@](C)(O)[C@H]1[C@H](O)C[C@]2(C)[C@@H]3CC=C4[C@@H](C=C(O)C(=O)C4(C)C)[C@]3(C)C(=O)C[C@@]12C | 3.06 µM (active) | 9.68 µM (active) | 10.9 µM (active) | 1.31 µM (active) | 0.187 µM (active) | 0.209 µM (active) | 0.187 µM (active) | 0.0332 µM (active) | 0.332 µM (active) | 1.37 µM (active)
CC(C)NCC(O)c1ccc([N+](=O)[O-])cc1 (configuration not stated) | inactive | inactive | inactive | inactive | inactive | inactive | inactive | inactive | inactive | inactive
N#C[C@H](O[C@@H]1O[C@H](CO[C@@H]2O[C@H](CO)[C@H](O)[C@H](O)[C@H]2O)[C@H](O)[C@H](O)[C@H]1O)c1ccccc1 | 19.3 µM (active) | 38.5 µM (active) | 24.3 µM (active) | inactive | 23.5 µM (active) | 26.4 µM (active) | 29.6 µM (active) | 10.5 µM (active) | inactive | –
Cc1ccc(Cl)c(O)c1 | inactive | inactive | inactive | inactive | inactive | inactive | inactive | inactive | inactive | inactive
O=C(O)COc1nc(Cl)c(Cl)cc1Cl | inactive | inactive | inactive | inactive | inactive | inactive | inactive | 0.001 µM (active) | inactive | inactive
CC[C@@H]1[C@@H](C)O[C@@](O)([C@@H](C)[C@H](O)[C@H](C)[C@H]2OC(=O)C=CC=C[C@@H](C)[C@@H]([C@@H](C)[C@@H](O)[C@H](C)[C@@]3(O)C[C@H](O[C@H]4C[C@H](O)[C@H](O)[C@H](C)O4)[C@H](CC)[C@@H](C)O3)OC(=O)C=CC=C[C@@H]2C)C[C@H]1O[C@H]1C[C@H](O)[C@H](O)[C@H](C)O1 | 43.2 µM (active) | 38.5 µM (active) | 13.7 µM (active) | 18.6 µM (active) | 0.469 µM (active) | 0.526 µM (active) | 0.743 µM (active) | 0.372 µM (active) | 0.418 µM (active) | –
CC(Cc1ccc(O)cc1)NCC(O)c1cc(O)cc(O)c1 (configuration not stated) | inactive | inactive | inactive | inactive | inactive | inactive | inactive | inactive | inactive | inactive
CCN(CC)C(=O)c1ccc(C2=CC3(CCNCC3)Oc3cccc(O)c32)cc1 | inactive | inactive | inactive | inactive | inactive | inactive | inactive | inactive | inactive | inactive
O=[N+]([O-])/N=C1\NCCN1Cc1ccc(Cl)nc1 | inactive | inactive | inactive | inactive | inactive | inactive | inactive | inactive | inactive | inactive
CCOP(=O)(NC(C)C)Oc1ccc(SC)c(C)c1 (configuration not stated) | inactive | inactive | inactive | inactive | inactive | inactive | inactive | inactive | inactive | –
Nc1ccc(Cl)cc1 | inactive | inactive | inactive | inactive | inactive | inactive | inactive | inactive | inactive | inactive
C[C@]12CC[C@@H]3[C@@H](CCC4=CC(=O)CC[C@@H]43)[C@@H]1CC[C@@H]2OC(=O)CCc1ccccc1 | inactive | inactive | inactive | inactive | inactive | inactive | – | inactive | inactive | inactive
O=S(=O)(c1ccc(Cl)cc1)c1ccc(Cl)cc1 | inactive | inactive | inactive | inactive | inactive | – | inactive | – | – | –
O=C(Oc1ccc([N+](=O)[O-])cc1)N1CCC(C(O)(c2ccc3c(c2)OCO3)c2ccc3c(c2)OCO3)CC1 | 24.3 µM (active) | 3.06 µM (active) | inactive | inactive | inactive | inactive | – | 16.6 µM (active) | inactive | –

Compound | Potency [1] | Potency [2] | Potency [3] | Potency [4] | Potency [5] | Potency [6] | Potency [7] | Potency [8] | Potency [9] | Potency [10]
CCC(=O)OC1CCC2C3CCC4=CC(=O)CC[C@@]4(C)C3CC[C@]12C (some centres not stated) | inactive | inactive | inactive | inactive | inactive | inactive | – | – | inactive | inactive
NC1CC1c1ccccc1 (configuration not stated) | inactive | inactive | inactive | inactive | inactive | inactive | inactive | – | inactive | –
NC1=NC(=O)N2CC12 (configuration not stated) | inactive | inactive | inactive | inactive | inactive | inactive | – | – | inactive | 19.3 µM (active)
Oc1ccc2c3c1O[C@H]1c4[nH]c5c(c4C[C@@]4(O)[C@@H](C2)N(CC2CC2)CC[C@]314)C[C@@]1(O)[C@H]2Cc3ccc(O)c4c3[C@@]1(CCN2CC1CC1)[C@H]5O4 | inactive | inactive | inactive | inactive | inactive | inactive | inactive | – | inactive | –
O=C1C(I)=CC(=C(c2cc(I)c(O)c(I)c2)c2ccccc2C(=O)O)C=C1I | inactive | inactive | inactive | inactive | inactive | inactive | – | – | inactive | inactive
CN[C@@H]1Cc2cccc3[nH]c(=O)n(c23)C1 | inactive | inactive | inactive | inactive | inactive | inactive | – | inactive | inactive | inactive
Nc1ccc(Sc2ccc(N)cc2)cc1 | inactive | inactive | inactive | inactive | inactive | inactive | – | – | inactive | inactive
COc1cccc2c1[C@]13CCN(CC4CC4)[C@H](C2)[C@]1(OC)CCC(=O)C3 | inactive | inactive | inactive | inactive | inactive | inactive | inactive | – | inactive | inactive
OCCCBr | inactive | inactive | inactive | inactive | inactive | inactive | inactive | – | inactive | inactive
c1ccc(CCCN2CCN(CCOC(c3ccccc3)c3ccccc3)CC2)cc1 | inactive | inactive | inactive | inactive | 29.6 µM (active) | – | 23.5 µM (active) | – | – | –
CCN1C[C@]2(OC(=O)c3ccccc3NC(C)=O)CC[C@H](OC)[C@@]34[C@H]5CC6[C@@H](OC)C[C@](O)(C(C[C@@H]23)[C@@H]14)[C@@]5(O)[C@@H]6OC | inactive | inactive | inactive | inactive | inactive | inactive | inactive | – | inactive | inactive
O=[N+]([O-])c1c(Cl)c(Cl)cc(Cl)c1Cl | inactive | inactive | inactive | inactive | inactive | inactive | inactive | – | inactive | inactive
O=S(=O)(O)C(F)(F)C(F)(F)C(F)(F)C(F)(F)C(F)(F)C(F)(F)C(F)(F)C(F)(F)F | inactive | inactive | inactive | inactive | inactive | inactive | inactive | – | inactive | inactive
C[C@]12Cc3cn[nH]c3C[C@@H]1CC[C@@H]1[C@H]2CC[C@@]2(C)[C@H]1CC[C@]2(C)O | inactive | inactive | inactive | inactive | inactive | – | 14.8 µM (active) | 0.469 µM (active) | – | –
CC(C)N[C@@H]1CCn2c(=O)[nH]c3cccc(c32)[C@@H]1O | 19.3 µM (active) | 4.85 µM (active) | 2.73 µM (active) | inactive | 1.18 µM (active) | 6.62 µM (active) | 0.833 µM (active) | – | inactive | 27.3 µM (active)
C[C@]12CC[C@H]3[C@@H](CCC4=CC(=O)CC[C@@]43C)[C@H]1CC[C@H]2O | inactive | inactive | inactive | inactive | inactive | inactive | – | inactive | inactive | –
CC(C)N(CCNC(=O)CN1CCCC1=O)C(C)C | inactive | inactive | inactive | inactive | inactive | inactive | inactive | – | inactive | inactive
COCCOCCO | inactive | inactive | inactive | inactive | inactive | inactive | inactive | – | inactive | –
Cc1nc(-c2ccc(-c3ccc(C(=O)N4CCc5cc6c(cc54)C4(CCN(C)CC4)CO6)cc3)c(C)c2)no1 | inactive | inactive | inactive | inactive | inactive | inactive | inactive | – | inactive | inactive
CCCCOC(=O)c1ccccc1C(=O)OCc1ccccc1 | inactive | inactive | inactive | inactive | inactive | inactive | inactive | – | inactive | inactive
COc1ccc2c(c1)CN(C)CC2c1ccc(Cl)c(Cl)c1 (configuration not stated) | 7.69 µM (active) | inactive | inactive | inactive | inactive | 18.7 µM (active) | – | 18.7 µM (active) | – | –
